Experimental data as given in PubChem BioAssay (Tox21).
Records with an inconclusive call do not appear. The source made the active and inactive calls. The call rests on the fitted dose curve; in most records, active means well fitted curve in the direction sought with a large enough effect in the repeat runs; inconclusive means weak or mixed curves; inactive means no such curve, though single readings can be large; an effect the other way counts as inactive or inconclusive.

Tests used:
[1] = qHTS RealTime-Glo MT Cell Viability Assay in HEK293 cells - 16 hour (AID 1224872); conditions: RealTime-Glo luminescence; series mostly up to 76.8 µM; further: nearly all actives have a fitted effect of over 50% in size; further: potency means the concentration at half of the fitted maximal effect
How it was run: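 Quantitative high-throughput screen of the Tox21 10K library in HEK293: cells and RealTime-Glo reagents plated together, compound added at 5 h, luminescence monitored through 40 h at 37 C.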

[2] = qHTS RealTime-Glo MT Cell Viability Assay in HEK293 cells - 40 hour (AID 1224874); conditions: RealTime-Glo luminescence; max response: active compounds read low; further: nearly all actives have a fitted effect of over 50% in size; further: potency means the concentration at half of the fitted maximal effect
How it was run: (§1)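 Cells were seeded together with NanoLuc luciferase and a prosubstrate that viable cells reduce to a luciferase substrate. After a 5 h incubation at 37 C/5% CO2, compounds were added and luminescence was measured repeatedly during 40 h of treatment.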

[3] = qHTS RealTime-Glo MT Cell Viability Assay in HepG2 cells - 32 hour (AID 1224877); conditions: RealTime-Glo luminescence; series mostly up to 76.8 µM; further: nearly all actives have a fitted effect of over 55% in size; further: potency means the concentration at half of the fitted maximal effect
How it was run: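 Compound treatment began 5 h after plating HepG2 cells (600/well) with NanoLuc luciferase and prosubstrate. Plates stayed at 37 C for 40 h; luminescence was captured at six time points, 0 h through 40 h.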

[4] = A CellTox Green Cytotoxicity Assay to monitor cytotoxicity in HepG2 cells - 24 hour (AID 1224878); conditions: CellTox Green fluorescence; series mostly up to 76.8 µM; further: nearly all actives have a fitted effect of over 45% in size; further: potency means the concentration at half of the fitted maximal effect
How it was run: (§2)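 Read-out is fluorescence of a cyanine dye excluded from live cells that stains DNA of dead HepG2 cells, with signal proportional to cytotoxicity. Plates were read at 0, 8, 16, 24, 32 and 40 h after compound addition.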

[5] = A CellTox Green Cytotoxicity Assay to monitor cytotoxicity in HepG2 cells - 40 hour (AID 1224879); conditions: CellTox Green fluorescence; series mostly up to 76.8 µM; further: nearly all actives have a fitted effect of over 40% in size; further: potency means the concentration at half of the fitted maximal effect
How it was run: as §2

[6] = qHTS RealTime-Glo MT Cell Viability Assay in HepG2 cells - 8 hour (AID 1224873); conditions: RealTime-Glo luminescence; series mostly up to 76.8 µM; further: nearly all actives have a fitted effect of over 55% in size
How it was run: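 HepG2 cells (600/well) mixed with RealTime-Glo MT reagent, settled 5 h at 37 C/5% CO2 before compound addition. Nonlytic NanoLuc luminescence from viable-cell prosubstrate reduction read repeatedly during 40 h treatment at 37 C.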

[7] = A CellTox Green Cytotoxicity Assay to monitor cytotoxicity in HEK293 cells - 24 hour (AID 1224875); conditions: CellTox Green fluorescence; series mostly up to 76.8 µM; further: nearly all actives have a fitted effect of over 45% in size; further: potency means the concentration at half of the fitted maximal effect
How it was run: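 Nonlytic real-time cytotoxicity: HEK293 + CellTox Green reagent plated, 5 h preincubation, pintool compound addition (23 nL in DMSO), 37 C for 40 h, fluorescence measured at successive time points.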

[8] = A CellTox Green Cytotoxicity Assay to monitor cytotoxicity in HepG2 cells - 16 hour (AID 1224876); conditions: CellTox Green fluorescence; series mostly up to 76.8 µM; further: nearly all actives have a fitted effect of over 45% in size; further: potency means the concentration at half of the fitted maximal effect
How it was run: as §2

[9] = qHTS RealTime-Glo MT Cell Viability Assay in HEK293 cells - 0 hour (AID 1224880); conditions: RealTime-Glo luminescence; series mostly up to 76.8 µM; further: top concentration of the series differs between compounds; nearly all actives have a fitted effect of over 45% in size
How it was run: as §1
On the % scale 0 is the no-effect control and ±100 the full control effect.

Cc1cc(O)c(Cl)c(C)c1Cl
active: Potency [4] 54.9 µM | Potency [5] 49 µM
inactive: Potency [1] | max response [2] -27.6% | Potency [3]

Fc1ccc([C@@H]2CCNC[C@H]2COc2ccc3c(c2)OCO3)cc1
inactive: Potency [1] | Potency [6] | Potency [7]
active: Potency [8] 23.9 µM | Potency [4] 26.8 µM | Potency [5] 26.8 µM

CSc1ccc2c(c1)C(N1CCN(C)CC1)Cc1ccccc1S2 (centres undefined)
active: Potency [8] 26.8 µM | Potency [3] 23.9 µM | Potency [4] 23.9 µM | Potency [5] 23.9 µM
inactive: Potency [1] | Potency [6]

CN1CCC(Nc2ncc3ncnc(Nc4ccc(F)c(Cl)c4)c3n2)CC1
inactive: Potency [6]
active: Potency [2] 10.7 µM | Potency [4] 23.9 µM | Potency [5] 26.8 µM

c1cc(C(c2ccc(OCC3CO3)cc2)c2ccc(OCC3CO3)cc2)ccc1OCC1CO1 (centres undefined)
inactive: Potency [1] | Potency [6] | Potency [7] | Potency [8] | Potency [4] | Potency [5] | Potency [9]

Nc1c(Cl)cc(Cl)cc1Cl
inactive: Potency [1] | Potency [6] | max response [2] -15.4% | Potency [8] | Potency [3] | Potency [4]

CN(C)c1ccc(C2(c3ccc(N(C)C)cc3)OC(=O)c3cc(N(C)C)ccc32)cc1
inactive: Potency [1] | max response [2] -1.22% | Potency [7] | Potency [8] | Potency [4] | Potency [5] | Potency [9]

O=Cc1cc(O)ccc1Br
inactive: Potency [6] | Potency [8] | Potency [3]

S=c1[nH]c2ccccc2s1
inactive: Potency [1] | Potency [6] | Potency [3] | Potency [5] | Potency [9]
active: Potency [7] 43.6 µM

O=C1CCCc2c1cc1ccc3cccc4ccc2c1c34
inactive: Potency [7] | Potency [8] | Potency [3] | Potency [4] | Potency [5] | Potency [9]
active: Potency [2] 9.89 µM

Oc1ccc(N=Nc2ccccc2)cc1
active: Potency [1] 15.7 µM | Potency [2] 22.2 µM
inactive: Potency [6] | Potency [8] | Potency [3] | Potency [9]

CC1(C)CCC(C)(C)c2cc(C(=O)Nc3ccc(C(=O)O)cc3)ccc21
inactive: Potency [1] | Potency [6] | max response [2] -14.6% | Potency [3]

Cc1nc(-c2ccc3c(c2)CCN(CCC2CCC(NC(=O)/C=C/c4ccc(F)cc4)CC2)CC3)no1 (centres undefined)
inactive: Potency [6] | Potency [7] | Potency [8] | Potency [3] | Potency [4] | Potency [9]

CCN(C(=O)N(CC)c1ccccc1)c1ccccc1
inactive: Potency [6] | Potency [7] | Potency [3] | Potency [4] | Potency [5] | Potency [9]
